According to PubChem BioAssay (NCATS):
Inconclusive results are not listed. A number with no mark means an inactive call. Calls of active or inactive are those of the source. The call rests on the fitted dose curve; in most records, active means well fitted inhibition curve with a large enough effect; inconclusive means small, poorly fitted or top-dose-only effect; inactive means flat fitted curve, though single readings scatter.

What follows are molecules tested on W2 (assay: qHTS profiling for inhibitors of Plasmodium falciparum proliferation (AID 504749; further: potency means the concentration at half of the fitted maximal effect)). Details: P. falciparum in erythrocytes, SYBR Green DNA, 72 h; series mostly up to 28.7 µM.
Summary of the method: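 Quantitative HTS: compounds pinned into medium, infected erythrocytes added (0.3% parasitemia, 2.5% hematocrit), 72 h culture at 37 C under 5% CO2. Saponin/Triton lysis with SYBR Green I, overnight RT, then fluorescence read.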
Further: nearly all actives have a fitted effect of over 60% in size.

How did the Potency turn out when `Cc1c(Cl)c(=O)oc2cc(OP(=O)(OCCCl)OCCCl)ccc12` was run?
The Potency was 6.75 µM (active).

How did the Potency turn out when `C#C[C@]1(O)CC[C@H]2[C@@H]3CCC4=CC(=O)CCC4=C3C=C[C@@]21CC` was run?
The Potency was 7.57 µM (active).

Which Potency does the source give for `CCC(=O)O[C@H]1CC[C@H]2[C@@H]3CCC4=CC(=O)CC[C@]4(C)[C@H]3CC[C@]12C` here?
The Potency was “inactive”.

With `O=C1NCN(c2ccccc2)C12CCN(CCCOc1ccc(F)cc1)CC2` as the molecule, how does the Potency read?
The Potency was 5.36 µM (active).

What follows are molecules tested on HaCat (assay: Cytotoxic Profiling of Annotated Libraries Using Quantitative High-Throughput Screening (AID 1296008; on max response: on the % scale 0 is the no-effect control and ±100 the full control effect)). Details: Five cell lines viability, CellTiter-Glo ATP luminescence, 48-72 h; max response: active compounds read low.
Summary of the method: (§1)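 Compounds were pin-transferred onto cells and incubated 48 or 72 hr at 37 degree Celsius, 95% humidity. CellTiter-Glo was added, plates sat 10 min at room temperature, then ATP-coupled luminescence was imaged as the viability read-out.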

For `Cc1c(Cl)c(=O)oc2cc(OP(=O)(OCCCl)OCCCl)ccc12`, which max response is on record?
Its max response is 1.96%.

How did the outcome turn out when `C#C[C@]1(O)CC[C@H]2[C@@H]3CCC4=CC(=O)CCC4=C3C=C[C@@]21CC` was run?
Its outcome is “inactive”.

`Oc1ccc([C@H]2CNCc3c2ccc(O)c3O)cc1O` was tested. Which outcome did it give?
The outcome was “inactive”.

`CCC(=O)O[C@H]1CC[C@H]2[C@@H]3CCC4=CC(=O)CC[C@]4(C)[C@H]3CC[C@]12C` was tested. Which outcome did it give?
Its outcome is “inactive”.

For `C[C@H](N)[C@H](O)c1ccc(O)c(O)c1`, which outcome is on record?
Its outcome is “inactive”.

Which outcome does the source give for `O=C(CCl)c1ccc(Cl)cc1Cl` here?
Its outcome is “inactive”.

`C[C@]12Cc3nonc3C[C@@H]1CC[C@@H]1[C@@H]2CC[C@@]2(C)[C@H]1CC[C@]2(C)O` was tested. Which outcome did it give?
The outcome was “inactive”.

The molecules below were run on KB-3-1 in the same assay as above. Details: Five cell lines viability, CellTiter-Glo ATP luminescence, 48-72 h; max response: active compounds read low.
Summary of the method: as §1

How did the max response turn out when `Cc1c(Cl)c(=O)oc2cc(OP(=O)(OCCCl)OCCCl)ccc12` was run?
Its max response is -0.0609%.

Which max response does the source give for `Oc1ccc([C@H]2CNCc3c2ccc(O)c3O)cc1O` here?
Its max response is -14.2%.

How did the max response turn out when `Clc1ccc(CSC(Cn2ccnc2)c2ccc(Cl)cc2Cl)cc1` (centres undefined) was run?
The max response was -15.3%.

How did the max response turn out when `CCC(=O)O[C@H]1CC[C@H]2[C@@H]3CCC4=CC(=O)CC[C@]4(C)[C@H]3CC[C@]12C` was run?
The max response was -26.4%.

Which max response does the source give for `C[C@H](N)[C@H](O)c1ccc(O)c(O)c1` here?
The max response was -14.6%.

For `O=C1NCN(c2ccccc2)C12CCN(CCCOc1ccc(F)cc1)CC2`, which max response is on record?
Its max response is 25%.

These molecules were tested on NIH3T3 in the same assay as above. Details: Five cell lines viability, CellTiter-Glo ATP luminescence, 48-72 h; max response: active compounds read low.
Summary of the method: as §1

For `Cc1c(Cl)c(=O)oc2cc(OP(=O)(OCCCl)OCCCl)ccc12`, which max response is on record?
The max response was -22.4%.

`C#C[C@]1(O)CC[C@H]2[C@@H]3CCC4=CC(=O)CCC4=C3C=C[C@@]21CC` was tested. Which max response did it give?
Its max response is -4.44%.

With `Oc1ccc([C@H]2CNCc3c2ccc(O)c3O)cc1O` as the molecule, how does the max response read?
The max response was -2.59%.

With `CCC(=O)O[C@H]1CC[C@H]2[C@@H]3CCC4=CC(=O)CC[C@]4(C)[C@H]3CC[C@]12C` as the molecule, how does the max response read?
Its max response is 0.89%.

How did the max response turn out when `C[C@H](N)[C@H](O)c1ccc(O)c(O)c1` was run?
Its max response is -48.1%.

`O=C(CCl)c1ccc(Cl)cc1Cl` was tested. Which max response did it give?
Its max response is -36.1%.

Which max response does the source give for `C[C@]12Cc3nonc3C[C@@H]1CC[C@@H]1[C@@H]2CC[C@@]2(C)[C@H]1CC[C@]2(C)O` here?
The max response was -6.95%.
